From PubChem BioAssay AID743320 (Broad Institute, 2014)
Entries with a potency or affinity are not part of this list. Active and inactive are the calls of the source.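 Rule for the calls: active = signal drop whose fitted half-maximal potency is at most twice the top valid dose tested; inconclusive = flat curve inhibiting 30 to 70 percent, or a poor fit; inactive = the rest.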

Molecular target: Endoplasmic reticulum aminopeptidase 2 (Homo sapiens) (UniProt Q6P179)
Assay: inhibition of ERAP2 arginine-AMC cleavage – biochemical, fluorescence plate reader, cherry-picked, set 2, selectivity assay for selective ERAP1 modulator project, dose response (AID 743320)
Settings: recombinant ERAP2, Arg-AMC fluorescence, 1 h; series mostly up to 11 µM; activity change, negative = inhibition: at the top concentration

Sequence of Endoplasmic reticulum aminopeptidase 2 (Homo sapiens) (Q6P179 whole entry, looked up): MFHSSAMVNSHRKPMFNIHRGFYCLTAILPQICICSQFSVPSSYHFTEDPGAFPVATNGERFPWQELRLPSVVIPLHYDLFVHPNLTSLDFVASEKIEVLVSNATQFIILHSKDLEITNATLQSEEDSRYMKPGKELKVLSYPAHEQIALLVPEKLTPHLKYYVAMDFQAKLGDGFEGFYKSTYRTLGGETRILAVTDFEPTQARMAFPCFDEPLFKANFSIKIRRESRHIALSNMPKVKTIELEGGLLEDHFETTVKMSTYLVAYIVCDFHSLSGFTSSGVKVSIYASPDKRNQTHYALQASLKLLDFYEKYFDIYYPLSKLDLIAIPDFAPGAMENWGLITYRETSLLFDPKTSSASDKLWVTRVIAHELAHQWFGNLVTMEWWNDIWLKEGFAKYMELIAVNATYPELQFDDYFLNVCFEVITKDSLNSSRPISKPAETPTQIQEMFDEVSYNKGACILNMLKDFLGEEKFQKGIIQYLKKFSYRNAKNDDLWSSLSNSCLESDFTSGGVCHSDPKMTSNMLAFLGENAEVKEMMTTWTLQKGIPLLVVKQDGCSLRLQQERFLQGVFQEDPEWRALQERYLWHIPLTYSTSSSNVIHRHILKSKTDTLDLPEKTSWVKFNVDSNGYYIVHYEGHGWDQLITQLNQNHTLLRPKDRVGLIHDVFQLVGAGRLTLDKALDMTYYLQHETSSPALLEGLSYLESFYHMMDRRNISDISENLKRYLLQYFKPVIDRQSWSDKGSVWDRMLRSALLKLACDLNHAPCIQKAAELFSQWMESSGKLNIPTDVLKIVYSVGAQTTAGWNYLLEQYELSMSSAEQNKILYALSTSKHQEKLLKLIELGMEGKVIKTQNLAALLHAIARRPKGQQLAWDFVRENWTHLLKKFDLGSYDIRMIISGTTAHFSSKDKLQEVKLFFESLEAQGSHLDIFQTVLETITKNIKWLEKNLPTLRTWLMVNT

Activity change, negative = inhibition, inactive:
Cc1c(O)ccc2c(CN3CCN(Cc4ccccc4)CC3)cc(=O)oc12 408%
C[C@@H]1CCCCO[C@@H](CN(C)C(=O)CCC(F)(F)F)[C@@H](C)CN([C@@H](C)CO)C(=O)c2cc(NS(=O)(=O)c3ccccc3)ccc2O1 14.4% [at 2.6 µM]
C[C@@H]1CCCCO[C@H](CN(C)Cc2ccc(C(=O)O)cc2)[C@@H](C)CN([C@H](C)CO)C(=O)c2cc(NC(=O)Nc3ccc(C(F)(F)F)cc3)ccc2O1 2.62%
O=C(C[C@@H]1CC[C@@H]2[C@H](COC[C@H](O)CN2C(=O)Nc2cccc(Cl)c2)O1)N1CCCCC1 2.69%
Cc1ccc(S(=O)(=O)Nc2ccc3c(c2)C(=O)N([C@@H](C)CO)C[C@H](C)[C@H](CN(C)C)OCCCC[C@@H](C)O3)cc1 14.1%
C[C@H](CO)N1C[C@H](C)[C@H](CN(C)Cc2ccc(C(=O)O)cc2)Oc2c(NC(=O)Nc3ccccc3)cccc2C1=O 22.8%
O=C(CSc1cn[nH]n1)Nc1cccc(C(=O)O)c1 13.8%
C[C@@H]1CN([C@H](C)CO)C(=O)c2cc(NC(=O)Nc3ccc(F)cc3)ccc2O[C@H]1CN(C)Cc1ccc(C(=O)O)cc1 1.24%
COc1ccc(NC(=O)Nc2ccc3c(c2)C(=O)N([C@H](C)CO)C[C@@H](C)[C@H](CN(C)Cc2ccc(C(=O)O)cc2)OCCCC[C@@H](C)O3)cc1 12.3%
O=C(C[C@H]1CC[C@@H]2[C@H](COC[C@@H](O)CN2C(=O)Nc2cccc(Cl)c2)O1)N1CCCCC1 32.4%
CCCNC(=O)C[C@@H]1CC[C@@H]2[C@H](COC[C@H](O)CN2C(=O)Nc2cccc(Cl)c2)O1 22.2%
O=C(O)c1ccccc1NS(=O)(=O)c1cccc(-n2sc3ccccc3c2=O)c1 3.47%
COc1ccc(CN(C)C[C@H]2OCCCC[C@@H](C)Oc3ccc(NS(=O)(=O)c4cccs4)cc3C(=O)N([C@H](C)CO)C[C@H]2C)cc1 3.67%
C[C@H](CO)N1C[C@H](C)[C@H](CN(C)CC2CCCCC2)Oc2c(NC(=O)Nc3ccc(C(F)(F)F)cc3)cccc2C1=O 11.4%
Cc1noc(C)c1NC(=O)N(C)C[C@@H]1Oc2c(NC(=O)Nc3ccc(F)cc3)cccc2C(=O)N([C@H](C)CO)C[C@@H]1C 18.4%
C[C@@H]1CCCCO[C@@H](CN(C)Cc2ccccc2)[C@H](C)CN([C@H](C)CO)C(=O)c2cc(NS(=O)(=O)c3cccs3)ccc2O1 6.39%
O=C(C[C@H]1CC[C@H]2[C@@H](COC[C@@H](O)CN2C(=O)Nc2cccc(Cl)c2)O1)N1CCCCC1 8.71%
N#Cc1c(N)n(CCNC(=O)c2ccccc2)c2nc3ccccc3nc12 438%
COC(=O)[C@H]1[C@H](CO)[C@H]2Cn3c(ccc(-c4ccncc4)c3=O)[C@H]2N1Cc1ccccc1F 15.2%
NC(=NCCc1c[nH]c2ccccc12)NS(=O)(=O)c1cc(F)ccc1F 9.24%
